CYP2C19 act – increases human CYP2C19 enzyme activity. P33261. recombinant CYP2C19, luciferin-H EGE luminescence; stronger effect = higher value; 0 = fully inhibited enzyme, 1 = untreated enzyme. activation factor at 5 µM. 96,000 tested, under 10 active;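 active = activation factor of at least 2 at 5 µM in the primary screen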;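 also: 0 = wells with 2.5 mM tranylcypromine and 1 = vehicle-only wells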
PostGolgi yeast – growth inhibition of a yeast mutant, post-Golgi transport screen; AID 739; inhibition, % at 10 µM; 98,000 tested, 0.9% active; post-Golgi transport phenotypic cell assay;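 also: yeast cells grown in 1536-well plates; yeast grown about 18 h at 30C before absorbance read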
CYP2C19 inhib – blocks human cytochrome P450 2C19 | inhibition, % at 5 µM | CYP2C19 Supersomes, luciferin-H EGE luminescence, 30 min | 96,000 tested, 21% active | P33261;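 active = CYP2C19 inhibition above a set limit at 5 µM in the primary screen, cut at about 50% in these data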;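 also: plate controls were negative control wells for no effect and 2.5 mM tranylcypromine positive control for full effect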
CYP2C9 inhib – inhibitors of human CYP2C9 | P11712 | CYP2C9 Supersomes, luciferin-H conversion, luminescence | inhibition, % at 5 µM | 96,000 tested, 20% active | AID 777;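 active = blocking of liver enzyme CYP2C9 beyond about 50% at 5 µM, limit read from the data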
Target sequence (P11712 whole entry, looked up): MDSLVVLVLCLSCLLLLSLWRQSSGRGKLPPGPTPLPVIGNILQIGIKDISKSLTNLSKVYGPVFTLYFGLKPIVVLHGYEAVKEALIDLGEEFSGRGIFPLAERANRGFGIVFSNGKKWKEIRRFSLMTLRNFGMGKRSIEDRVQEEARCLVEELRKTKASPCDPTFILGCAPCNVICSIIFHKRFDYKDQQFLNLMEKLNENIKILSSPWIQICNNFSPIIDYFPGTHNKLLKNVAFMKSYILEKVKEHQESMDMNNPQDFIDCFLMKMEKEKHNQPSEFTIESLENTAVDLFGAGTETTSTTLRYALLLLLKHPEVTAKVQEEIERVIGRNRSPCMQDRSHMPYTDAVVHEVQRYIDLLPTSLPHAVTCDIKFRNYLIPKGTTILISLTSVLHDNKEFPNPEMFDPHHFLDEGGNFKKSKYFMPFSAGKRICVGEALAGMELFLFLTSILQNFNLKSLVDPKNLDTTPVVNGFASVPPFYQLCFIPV
PostGolgi ctrl – yeast control strain growth, post-Golgi counter-screen; efflux-deficient yeast background strain, growth absorbance A615, 16 h; inhibition, % at 10 µM; 98,000 tested, 5% active; AID 738
CYP2C9 act – CYP2C9 (human) activation | P11712 | recombinant CYP2C9, luciferin-H conversion, luminescence; stronger effect = higher value; factor 1 = untreated enzyme, 0 = blocked | activation factor at 5 µM | 96,000 tested, 1.4% active | AID 1024;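 active = activation factor of 2 or more for CYP2C9 at a 5 µM dose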;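 also: 0 = sulfaphenazole-blocked wells and 1 = vehicle-only wells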
Starred values were filed as active, the others as inactive; . = not tested or not shown. The list is not random: actives were taken first. Their share in the collection is about 32%. Rule as the data show it, unless noted: active = inhibition above about 30%; inactive = the rest.

SMILES	CYP2C19 act	PostGolgi yeast	CYP2C19 inhib	CYP2C9 inhib	PostGolgi ctrl	CYP2C9 act
CC(C)C1C(C#N)=C(N)Oc2n[nH]c(-c3ccc4ccccc4c3)c21 (stereo not given)	0.9	-3	6	23	8	0.8
N#CCCN1CCN(S(=O)(=O)c2ccc3c(c2)OCCCO3)CC1	0.2	-2	82*	8	1	0.9
CC(C)C[C@H](NC(=O)NCc1ccccc1Cl)C(=O)O	1	-5	-3	3	14	1
NC(=O)C1(N2CCCCC2)CCN(C(=O)Nc2ccccc2C(F)(F)F)CC1	.	3	.	.	2	.
COC(=O)c1ccccc1NC(=O)CN(C)S(=O)(=O)c1cc(C)ccc1OC	0.1	-5	94*	67*	14	0.3
CSc1cc(-c2ccc(Cl)cc2)n(Cc2ccccc2)c(=O)c1C#N	1.1	-4	-7	-12	-1	1.1
COc1ccc(CCNc2c([N+](=O)[O-])c(=O)oc3ccccc23)cc1OC	0.4	17	59*	44	22	0.6
CCCCCCC1NC(C(=O)O)CS1 (stereo not given)	1	16	3	-4	10	1
COc1ccc(-c2nc(CS(=O)CC(=O)NC3CCCc4ccccc43)c(C)o2)cc1OC (stereo not given)	0.4	5	56*	88*	2	0.1
O=C1c2ccccc2C(Nc2cccc(C(F)(F)F)c2)N1Cc1ccco1 (stereo not given)	0.3	-1	68*	60*	32*	0.4
COC(Cc1nnc(SC)n1-c1ccc(Cl)cc1)OC	0.9	-4	7	14	-10	0.9
CCOC(=O)N1CCN(C(=O)c2ccc(CS(=O)(=O)c3ccccc3OC)o2)CC1	1	-3	-3	22	6	0.8
COc1ccc(CSc2nc3ccccc3[nH]2)cc1	0.5	-5	48	63*	3	0.4
c1coc(Cn2c(SCc3nc4ccccc4[nH]3)nnc2-c2cccs2)c1	0	7	98*	92*	9	0.1
CC(=O)c1c(C)[nH]c(C(=O)CSc2nc3ccccc3n2C)c1C	0.9	1	13	-50	13	1.5
Cn1c(CCCNC(=O)c2cccs2)nc2ccccc21	0.7	1	26	-30	-2	1.3
CCOc1ccc(C(=O)c2cc([N+](=O)[O-])ccc2Cl)cc1	0.7	-1	34	76*	5	0.2
O=C(NCC(c1cccnc1)N1CCN(c2ccc(F)cc2)CC1)c1ccccc1 (stereo not given)	0.5	10	54*	21	8	0.8
COc1ccc(CCNC(=O)CSc2ncn[nH]2)cc1	0.5	4	52*	14	0	0.9
Cc1ccccc1NC(=O)CN1C(=O)S/C(=C\c2cccn2-c2cccc(C(=O)O)c2)C1=O	0.9	-3	6	75*	-10	0.2
O=C(c1ccco1)n1nc(NCc2ccccc2)nc1NCc1ccccc1	1	2	-4	5	79*	0.9
O=C(Nc1ccc(Cl)cn1)c1ccc(-c2cc(Cl)ccc2Cl)o1	1	2	-2	8	-1	0.9
CCOC(=O)Cn1c(=O)oc2cc(S(=O)(=O)N3CCCc4ccccc43)ccc21	0.2	0	77*	77*	2	0.2
Cc1cnc(C(=O)Nc2ccc(C(=O)N3CCCCC3)cc2)cn1	0.7	-4	27	0	-10	1
O=C(Nc1ncc(Cc2cccc(Cl)c2)s1)C1=NCCN1	1.1	-3	-7	-13	2	1.1
SMILES	CYP2C19 act	PostGolgi yeast	CYP2C19 inhib	CYP2C9 inhib	PostGolgi ctrl	CYP2C9 act
COc1ccc(-c2noc(-c3ccco3)n2)cc1OC	1	-3	4	7	21	0.9
O=C(Nc1ccc2c(c1)OCCO2)c1cccnc1	1.1	9	-14	-12	2	1.1
COc1ccc(/C=N/NC(=O)c2nc(Cl)c(Cl)c(N)c2Cl)cc1COc1ccc(F)cc1F	0.5	-11	46	67*	10	0.3
CC(=O)N1CCN(c2ccc(NC(=O)c3ccc(N4CCCC4)c([N+](=O)[O-])c3)cc2Cl)CC1	1.1	-14	-8	29	18	0.7
COc1ccccc1CCNCc1ccc(OC)c(OCc2ccccc2)c1	0.6	0	42	-17	-2	1.2
Cc1nc(Cc2nnc(SCc3nc(N)nc(Nc4ccccc4C)n3)o2)cs1	0.7	-5	30	51*	0	0.5
COc1ccc(CCN(Cc2cc3cc(C)c(C)cc3nc2Cl)C(=O)C2CC2)cc1	0.7	-3	26	23	20	0.8
Cc1nc2ccc(NC(=O)N3CCSCC3)cc2s1	0.9	18	9	-25	31*	1.2
O=C(c1ccccc1)N(CCN1CCOCC1)C1(C(=O)Nc2ccccc2)CCCCC1	0.3	-10	69*	23	5	0.8
COc1cc(C(=O)O/N=C(\N)c2ccncc2)cc(OC)c1OC	0.3	-3	72*	89*	-1	0.1
NC(=O)C1(N2CCCCC2)CCN(C(=O)CSc2nc(C(F)(F)F)cc(=O)[nH]2)CC1	0.9	3	7	-7	1	1.1
Cc1cc2ncn(CC(O)COC3CCCCC3)c2cc1C (stereo not given)	0.4	13	64*	86*	31*	0.1
NC(=O)SCC(=O)Nc1ccc(Cl)cc1	0.6	-1	36	51*	1	0.5
CCOC(=O)c1c(C)[nH]c(C(=O)OCC(=O)N(C)C2CCS(=O)(=O)C2)c1C (stereo not given)	1.1	17	-7	-4	2	1
Cc1nc(SCC(=O)Nn2c(-c3ccccc3)nc3ccccc3c2=O)n[nH]1	1	6	0	30	14	0.7
COc1ccc2cc(CN(C(=O)Nc3ccccc3OC)C3CCCC3)c(=O)[nH]c2c1	0.8	-4	23	51*	11	0.5
COn1c(SC(C)C)nc2ccccc2c1=O	0.7	2	26	18	34*	0.8
COc1cc(C2NC(=O)c3ccccc3O2)cc(OC)c1OC (stereo not given)	0.1	-5	94*	38	7	0.6
O=C(Cc1ccc(S(=O)(=O)N2CCOCC2)s1)Nc1nc2c(s1)CCCC2	0.8	-3	16	39	-7	0.6
Cc1ccc(C(=O)NC2(C(F)(F)F)N=C3SCCN3C2=O)cc1 (stereo not given)	0.9	-2	6	13	7	0.9
CCSCCOC(=O)C1=C(C)NC(=O)NC1c1ccccc1 (stereo not given)	0.7	-5	32	4	13	1
C=CCn1c(N)c(C(=O)NCc2cccnc2)sc1=S	0	5	96*	78*	4	0.2
O=C(COc1ccc(Cl)cc1Cl)Nc1ccccn1	0.3	14	70*	78*	11	0.2
Cc1c(C(=O)N2CC(C)OC(C)C2)oc2ccccc12 (stereo not given)	0.8	-1	17	-64	4	1.6
